Screening data: PubChem BioAssay, National Center for Advancing Translational Sciences (NCATS)
Shiga toxin inh – Shiga toxin inhibition; inhibition, % at 38.7 µM; Vero cells, Shiga toxin protein synthesis inhibition reporter; AID 2315; 290,000 compounds, 9.2% hits; in the data active = inhibition mostly above about 28%, no sharp cut-off; inactive = mostly below about 43%
Pf growth 48h – P. falciparum growth inhibition at 48 hours (one generation). 310,000 compounds, 5.9% hits. AID 504832. P. falciparum luciferase growth in erythrocytes, 48 h. Potency, µM (highest dose often 28.7 µM), hits mostly inhibitors
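Read-out is firefly luciferase luminescence from an integrated reporter in P. falciparum, so falling signal marks reduced parasite growth. Infected erythrocytes were at 2% hematocrit and 0.1% parasitemia (final) in Albumax-supplemented RPMI 1640.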
Cycloheximide cs – counter-screen for Shiga toxin inhibitors: cycloheximide protein synthesis inhibition | max response, % | 300,000 compounds, 12% hits | cell reporter, cycloheximide protein synthesis inhibition counterscreen; in the data active = max response mostly above about 13%, no sharp cut-off; inactive = mostly below about 14%; also: read at 38.3 µM for the half of the compounds with a filed dose
NS1 function inh – blocks influenza NS1 protein function | Potency, µM (doses to about 46.1 µM) | 270,000 compounds, 0.4% hits | AID 2326; calls by dose curve; also: actives are rising curves; nearly all actives have a fitted effect of over 50% in size
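Growth recovery, yeast-based: influenza A NS1 expressed in S. cerevisiae causes slow growth, and suppressors are detected by OD600. The parent strain without NS1 is used as positive control.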
Pf growth 96h – inhibits malaria parasite growth, 96 h. 320,000 compounds, 6.9% hits. Potency, µM (top dose mostly 28.7 µM), usual class: inhibitors. P. falciparum luciferase reporter growth, 96 h
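Delayed-death screen, second-generation endpoint: infected erythrocytes, 2% hematocrit, 0.05% parasitemia final; 96 hours at 37 C, 5% CO2; luciferase detection reagent; luminescence decrease equals reduced growth.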
Large screens that a line does not name were inactive. In the library only some 21% were active in any assay of this set; here they are far more common. Unless noted, calls follow the shape of the dose curve; as a rule, active = well fitted inhibition curve with a large enough effect; inconclusive = small, poorly fitted or top-dose-only effect, or another doubt; inactive = no such curve, though single readings can be large or run the other way.

O=C(c1cccc(S(=O)(=O)NCCOc2ccccc2)c1)N1CCN(c2ncccn2)CC1	Pf growth 48h inconclusive (no result: Pf growth 96h)
CC1CCc2nc(NC(=O)CN3CCN(Cc4ccc5c(c4)OCO5)CC3)sc2C1 (stereo unspecified)	Pf growth 48h inconclusive, Pf growth 96h inconclusive
COc1ccc(C(=O)N=c2sc3c(C)ccc(OC)c3n2C)cc1OC	none
O=C(CN1C(=O)C2C3CCC(C3)C2C1=O)OCC(=O)c1ccc(Br)cc1 (stereo unspecified)	none
O=C(NCC1CCCN(C(=O)c2cccnc2)C1)c1ccc(-c2ccccc2)cc1 (stereo unspecified)	none
Cc1ccc(OCC(=O)NCCO)c(Br)c1	Cycloheximide cs 31, Pf growth 96h inconclusive
O=C(N/N=C/c1cc2c3c(c1O)CCCN3CCC2)c1ccccc1O	Pf growth 48h 3.29µM, Pf growth 96h 2.62µM
CC(C)(C)OC(=O)CNC(=O)c1nc[nH]c1C(=O)NCc1ccccc1	none
COc1ccc(CCN(C(=O)C(F)(F)F)C(C(=O)NC2CCCCC2)c2cccs2)cc1 (stereo unspecified)	Pf growth 48h 9.28µM, Pf growth 96h inconclusive
O=[N+]([O-])c1ccc(S(=O)(=O)Nc2nc(-c3ccccc3)cs2)cc1	Pf growth 96h 6.6µM
CCNC(=S)N(Cc1cc2cc(C)cc(C)c2[nH]c1=O)C1CCCC1	Pf growth 48h inconclusive, Pf growth 96h 6.6µM
N#CCSc1nnc(COc2cccc3ccccc23)n1-c1cccc(Cl)c1	Pf growth 48h inconclusive
CCCCC(=O)Nc1nnc(/C=C/c2ccc(OC)cc2)s1	none
CCOc1ccccc1OCCC(=O)N1CCN(S(=O)(=O)c2ccccc2[N+](=O)[O-])CC1	Pf growth 48h 12µM, Pf growth 96h inconclusive (no result: Shiga toxin inh, Cycloheximide cs, NS1 function inh)
COc1ccc2[nH]c(=O)c(CN(Cc3ccccc3)Cc3nnnn3CC3CCCO3)cc2c1 (stereo unspecified)	none
CCc1ccc(C(=O)CC2(O)C(=O)N(CN3CCOCC3)c3ccccc32)cc1 (stereo unspecified)	Cycloheximide cs 19, NS1 function inh inconclusive, Pf growth 96h inconclusive
Cc1cc(C)c(S(=O)(=O)N2CCCc3ccccc32)c(C)c1	Pf growth 48h 13µM, Pf growth 96h inconclusive
CCOC(=O)c1cnc(SCC(=O)c2ccc(Cl)cc2)nc1N	none (no result: Pf growth 48h)
CCC(NC(=O)c1ccccc1NC(=O)c1ccc(OC)cc1)C(=O)N1CCCC1 (stereo unspecified)	Shiga toxin inh 34, Cycloheximide cs 46
O=C(COc1ccc(Br)cc1Br)NNC(=O)c1cccs1	none
Cc1cnccc1CN(C)Cc1nc(Cc2ccccc2Cl)no1	Pf growth 48h 9.28µM
COc1ccccc1CCNS(=O)(=O)CCNC(=O)c1ccccc1	none (no result: Shiga toxin inh, Cycloheximide cs, NS1 function inh)
Cc1ccc(S(=O)(=O)N2CCCCC2)cc1NC(=O)C1CCCO1 (stereo unspecified)	none
O=C(NCc1cccnc1)c1cc(-c2cccs2)on1	Shiga toxin inh 36.8, Cycloheximide cs 59.5 (no result: Pf growth 96h)
C=CCNC(=O)c1ccc(C(=O)c2ccccc2)cc1	Shiga toxin inh 110, Cycloheximide cs 24
COCCCNCCOCCOc1ccccc1-c1ccccc1	NS1 function inh inconclusive, Pf growth 96h inconclusive
COc1ccc(OCC(=O)Nc2ccc(N3CCN(C(=O)c4ccccc4)CC3)c(Cl)c2)cc1	Pf growth 48h 8.28µM
Cc1ccc(N2CC(C(=O)NC3=NCCS3)CC2=O)cc1C (stereo unspecified)	Pf growth 48h inconclusive (no result: Pf growth 96h)
CC(=O)c1c(C)[nH]c(C(=O)NCCC2=CCCCC2)c1C	Shiga toxin inh 105, Cycloheximide cs 49, Pf growth 96h inconclusive (no result: Pf growth 48h)
O=C(CCCc1ccccc1)Nc1ccccc1C(F)(F)F	Cycloheximide cs 13, Pf growth 96h inconclusive (no result: Shiga toxin inh)
Cc1ccc(-n2nnnc2SCC(=O)NCC2(N3CCCCC3)CCCCC2)c(C)c1	Pf growth 48h 10µM, Pf growth 96h 7.4µM (no result: Shiga toxin inh, Cycloheximide cs, NS1 function inh)
O=C(COC(=O)c1ccc(F)cc1Cl)NC(=O)NC1CCCC1	none (no result: Shiga toxin inh, Cycloheximide cs, NS1 function inh)
O=C(Cn1nnc(-c2ccc3c(c2)OCO3)n1)N1CCOCC1	none
CN1C(=O)C(=O)/C(=C(/O)c2ccc(Br)cc2)C1c1cccc([N+](=O)[O-])c1 (stereo unspecified)	none
CCOc1ccccc1N1CCN(Cc2cnc(-c3ccccc3)[nH]2)CC1	Pf growth 48h 13µM, Pf growth 96h 9.3µM
CCn1c(SCC(=O)N/N=C/c2ccc(O)c(OC)c2)nc2ccccc21	none
O=C(CSc1ccc2nnc(-c3cccs3)n2n1)N1CCCC1	Pf growth 96h inconclusive (no result: NS1 function inh)
O=c1c2[nH]cnc2n(-c2cccc(F)c2)c(=O)n1Cc1ccccc1	none
CCCCCCCNC(=O)C1(CC2CC(c3cccc(Br)c3)=NO2)CCN(C(=O)Cc2ccc(F)cc2)CC1 (stereo unspecified)	Pf growth 48h 7.4µM, Pf growth 96h 10µM (no result: Shiga toxin inh, Cycloheximide cs, NS1 function inh)
COc1ccc(-c2nn(-c3ccccc3)cc2/C=N/N=C(N)N)cc1OC	Pf growth 48h 1.65µM, Pf growth 96h 1.85µM
Cc1ccc(-c2nc(CSCC(=O)N3CCN(c4ccccn4)CC3)c(C)o2)cc1	Pf growth 96h 10µM (no result: Pf growth 48h)
C=CCn1cnc2c(c1=O)c1nc3ccccc3nc1n2/N=C/c1cc(OC)c(OC)c(OC)c1	Pf growth 48h 3.7µM, Pf growth 96h 5.9µM
Cc1ccc(C(=O)N2CCN(c3cccc(Cl)c3)CC2)cc1C	none (no result: Pf growth 96h)
Clc1cccc(-c2cc3nc4c(c(NCc5ccco5)n3n2)CCCC4)c1	Shiga toxin inh 131.2, Cycloheximide cs 47.0, Pf growth 96h inconclusive
C[C@@H](O)[C@H]1C(=O)N2C(C(=O)O)=C(S[C@@H]3CN[C@H](C(=O)N(C)C)C3)[C@H](C)[C@H]12	none (no result: Shiga toxin inh, Cycloheximide cs, NS1 function inh)
CC(C)(C)c1csc(Sc2ccc([N+](=O)[O-])cn2)n1	Shiga toxin inh 50, Pf growth 48h 13µM, Cycloheximide cs 23, Pf growth 96h inconclusive
CCOc1cc(/C=C2\C(=N)N3N=C(CC)SC3=NC2=O)ccc1OCCOc1ccc(NC(C)=O)cc1	Pf growth 48h inconclusive, Pf growth 96h 2.6µM
Cc1ccccc1NC(=O)C(Cl)=C(Cl)Cl	none
CCc1ccc2oc(=O)cc(CN3CCC(C)CC3)c2c1	Pf growth 48h 1.31µM, Pf growth 96h 2.94µM
CCOc1ccc(C(=O)COC(=O)c2nc3nccc(C)n3n2)cc1	none (no result: Shiga toxin inh, Cycloheximide cs, NS1 function inh)
CN(C)S(=O)(=O)Oc1cccc(C(=O)Nc2ccc(Cl)c(Cl)c2)c1	Shiga toxin inh 117, Cycloheximide cs 72
COC(=O)CN1C(=O)N/C(=C/c2ccccc2OC)C1=O	none (no result: NS1 function inh)
Cc1nc(NC(=O)c2ccccc2)sc1-c1csc(Nc2cccc(Cl)c2)n1	Pf growth 48h 9.3µM, Pf growth 96h 2.6µM
CCCCN1C[C@H](Cc2ccccc2)[C@@H](CC(=O)Nc2ccccc2)C1=O	Pf growth 96h inconclusive
O=C(NC(=O)N1CCCCCC1)c1ccccc1	none
Cc1cccc(C(=O)Nc2ccc(C)c(OC(=O)c3cccc(C)c3)c2)c1	Shiga toxin inh 192.8, Cycloheximide cs 56.0
Cc1ccnc(NC(=O)CSc2ccccn2)c1	Cycloheximide cs 29
O=C(COc1ccccc1Cl)Nc1ccc(CN2CCCCC2)cc1	Pf growth 48h inconclusive
CCn1cc([N+](=O)[O-])c(C(=O)N2CCN(C(=O)c3ccco3)CC2)n1	none
COc1ccnc(Oc2ccc(F)cc2)c1C(=O)N/C=N/OCc1c(Cl)cccc1Cl	Pf growth 48h 12µM, Pf growth 96h inconclusive
CCOc1ccc2nc3cc(N)ccc3c(N)c2c1	Pf growth 48h 0.76µM, Pf growth 96h 0.85µM (no result: Shiga toxin inh, Cycloheximide cs, NS1 function inh)
FC(F)(F)Oc1ccc(Nc2nc3ccccc3o2)cc1	Shiga toxin inh 76.8, Cycloheximide cs 33.1, Pf growth 96h inconclusive
NC(=O)CC(NC(=O)c1ccc(Br)cc1)c1ccc(NC2CCCCCC2)c([N+](=O)[O-])c1 (stereo unspecified)	Cycloheximide cs 12.2
